Results published in the supplement of paper PMC3545927.
Some of the results follow. The hit rate among all sequences tested is not known here.

Target: furin, P09958
Test: furin cleavage Z-score vs untreated control; higher = more cleavage, active = 3.5 or more, inactive = 1 or less, 8 variable residues between constant flanks
Summary of the method: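 Read counts from sequencing released DNA gave abundance for each bead-bound 8-mer peptide–cDNA fusion cut by purified furin over 7.5, 15 or 30 min. The cleavage Z-score compares log counts with furin-free reactions after lowess adjustment and median absolute deviation scaling.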
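Also: purified furin at 1:10 enzyme:substrate in 50 mM HEPES pH 7.5.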

furin, P09958, sequence (P09958 whole entry): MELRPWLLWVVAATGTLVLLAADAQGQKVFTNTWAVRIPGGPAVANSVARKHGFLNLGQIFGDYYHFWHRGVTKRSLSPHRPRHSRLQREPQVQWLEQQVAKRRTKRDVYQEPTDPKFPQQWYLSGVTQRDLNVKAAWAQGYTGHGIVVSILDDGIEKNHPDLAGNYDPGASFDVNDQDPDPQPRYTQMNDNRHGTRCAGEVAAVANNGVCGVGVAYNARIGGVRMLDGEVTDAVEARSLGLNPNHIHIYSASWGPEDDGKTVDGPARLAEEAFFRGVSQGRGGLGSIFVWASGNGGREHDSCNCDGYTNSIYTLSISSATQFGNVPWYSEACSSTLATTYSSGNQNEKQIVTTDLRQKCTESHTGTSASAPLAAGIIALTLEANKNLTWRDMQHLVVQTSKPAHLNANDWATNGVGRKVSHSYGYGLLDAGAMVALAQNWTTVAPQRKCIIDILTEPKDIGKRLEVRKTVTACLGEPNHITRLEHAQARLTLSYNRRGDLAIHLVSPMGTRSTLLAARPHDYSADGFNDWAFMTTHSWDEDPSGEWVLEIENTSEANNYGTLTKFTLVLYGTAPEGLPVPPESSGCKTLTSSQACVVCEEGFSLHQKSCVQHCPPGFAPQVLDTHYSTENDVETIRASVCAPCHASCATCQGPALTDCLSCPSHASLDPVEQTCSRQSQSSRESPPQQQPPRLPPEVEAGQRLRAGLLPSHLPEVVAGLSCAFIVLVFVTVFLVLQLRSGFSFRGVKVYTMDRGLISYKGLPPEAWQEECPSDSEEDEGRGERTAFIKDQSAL

| Sequence | furin cleavage Z-score (7.5 min) | furin cleavage Z-score (15 min) | furin cleavage Z-score (30 min) |
| --- | --- | --- | --- |
| CAVIAPAVQTAGNASASA [HC1033] | 0.392 (inactive) | 0.329 (inactive) | 0.692 (inactive) |
| CAFFTELDGVAGNASASA [HC1221] | -0.975 (inactive) | -0.00103 (inactive) | -0.854 (inactive) |
| CAEVPCHRPFAGNASASA [HC2407] | -0.191 (inactive) | 0.106 (inactive) | 0.623 (inactive) |
| CAECVVCCSMAGNASASA [HC2140] | 0.85 (inactive) | 1.09 | -0.883 (inactive) |
| CAEVPCHRPYAGNASASA [HC2409] | 0.869 (inactive) | -0.249 (inactive) | 1.01 |
| CAEVVTSCWVAGNASASA [HC2220] | -1.37 (inactive) | 0.202 (inactive) | -0.78 (inactive) |
| CAVVCCSRSYAGNASASA [HC2053] | -1.24 (inactive) | -0.358 (inactive) | 0.798 (inactive) |
| CACVCCSMSYAGNASASA [HC2000] | -0.467 (inactive) | -0.374 (inactive) | 0.0175 (inactive) |
| CAGKKRTVEMAGNASASA [FS-2861] | -0.948 (inactive) | 0.0508 (inactive) | -1.47 (inactive) |
| CASPSRTKRLAGNASASA [FS-870] | 7.89 (active) | 8.76 (active) | 6.67 (active) |
| CAMWKCLIRLAGNASASA [HC964] | 0.587 (inactive) | 2.14 | 2 |
| CAANRRDVRLAGNASASA [FS-322] | 0.0384 (inactive) | -1.82 (inactive) | 1.41 |
| CASNQRPKRLAGNASASA [FS-298] | 5.25 (active) | 8.19 (active) | 7.26 (active) |
| CAMKKRTKRLAGNASASA [FS-365] | 9.31 (active) | 8.89 (active) | 7.26 (active) |
| CAEVVCHRPSAGNASASA [HC2350] | -0.3 (inactive) | 0.778 (inactive) | 0.34 (inactive) |
| CADWMEECSQAGNASASA [HC1808] | 0.73 (inactive) | -0.408 (inactive) | -0.438 (inactive) |
| CAVVCCSMSMAGNASASA [HC2086] | 0.14 (inactive) | -1.35 (inactive) | 0.14 (inactive) |
| CAVPQSFQVAAGNASASA [HC770] | -0.249 (inactive) | -1.95 (inactive) | -0.519 (inactive) |
| CAPSQRSKRPAGNASASA [FS-477] | -0.582 (inactive) | 0.273 (inactive) | -0.55 (inactive) |
| CAGWLRSKKAAGNASASA [FS-1530] | -0.625 (inactive) | -0.994 (inactive) | -0.39 (inactive) |
| CAVTQRSKRAAGNASASA [FS-388] | 10.4 (active) | 9.15 (active) | 7.46 (active) |
| CAHPQRSKKAAGNASASA [FS-248] | -0.0765 (inactive) | 0.432 (inactive) | 1.4 |
| CATQQRSKRAAGNASASA [FS-1496] | 7.63 (active) | 7.61 (active) | 6.89 (active) |

| Sequence | furin cleavage Z-score (7.5 min) | furin cleavage Z-score (15 min) | furin cleavage Z-score (30 min) |
| --- | --- | --- | --- |
| CAGRKPARLIAGNASASA [HC1447] | -1.48 (inactive) | -1.33 (inactive) | -0.697 (inactive) |
| CARHVRISRSAGNASASA [FS-708] | 10.5 (active) | 10.5 (active) | 7.87 (active) |
| CARHVRSYNHAGNASASA [FS-2026] | 0.349 (inactive) | 0.971 (inactive) | 3.01 |
| CAPAGRISRSAGNASASA [FS-835] | 6.15 (active) | 10.5 (active) | 8.23 (active) |
| CAIPLVGAPLAGNASASA [HC229] | -1.25 (inactive) | -1.1 (inactive) | -0.498 (inactive) |
| CAYGVGSSIAAGNASASA [HC512] | -0.889 (inactive) | -1.2 (inactive) | 0.412 (inactive) |
| CALRPRQRRAAGNASASA [FS-360] | 7.42 (active) | 7.73 (active) | 6.07 (active) |
| CALTPLRDWAAGNASASA [HC637] | -0.181 (inactive) | 1.58 | -0.616 (inactive) |
| CAQRQRAKRNAGNASASA [FS-1252] | 13.8 (active) | 13.3 (active) | 10.1 (active) |
| CALRLRGPRAAGNASASA [FS-943] | 4.69 (active) | 3.33 | 3.8 (active) |
| CAKCPCQVPSAGNASASA [HC1216] | 0.69 (inactive) | 0.244 (inactive) | -0.458 (inactive) |
| CAKCPRQRRAAGNASASA [FS-445] | 7.55 (active) | 6.15 (active) | 7.23 (active) |
| CALDPQARVAAGNASASA [HC1493] | -1.42 (inactive) | -2.18 (inactive) | -0.348 (inactive) |
| CAQRQKKVTFAGNASASA [HC1394] | 1.32 | -2.05 (inactive) | -3.25 (inactive) |
| CAKIPRFRRIAGNASASA [FS-449] | 0.2 (inactive) | 0.191 (inactive) | 2.93 |
| CAARAACRAAAGNASASA [HC1520] | -1.54 (inactive) | -0.427 (inactive) | -0.259 (inactive) |
| CAISPRQRRAAGNASASA [FS-543] | 7.77 (active) | 6.99 (active) | 6.1 (active) |
| CAPRARCRRAAGNASASA [FS-138] | 8.91 (active) | 10.2 (active) | 7.25 (active) |
| CARRPEGRTWAGNASASA [HC195] | -0.89 (inactive) | 0.845 (inactive) | -0.916 (inactive) |
| CALRPRFRREAGNASASA [FS-614] | 10 (active) | 8.78 (active) | 6.07 (active) |
| CAISGIQYLAAGNASASA [HC1045] | -1.05 (inactive) | 0.557 (inactive) | -1.83 (inactive) |
| CALRWRQRRAAGNASASA [FS-272] | 3.83 (active) | 4.93 (active) | 3.79 (active) |
